A number with no mark means an inactive call. Records with an inconclusive call do not appear. The source made the active and inactive calls. Unless noted, calls follow the shape of the dose curve; as a rule, active = well fitted curve in the direction sought with a large enough effect in the repeat runs; inconclusive = weak or mixed curves; inactive = no such curve, though single readings can be large; an effect the other way counts as inactive or inconclusive.

Assay [1] in a line: Caspase-3/7 induction in HepG2 cells by small molecules, qHTS assay (AID 1346978). Also: nearly all actives have a fitted effect of over 15% in size. Also: potency is read from the fitted curve at half-maximal effect. In a few lines:
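Wild-type HepG2 cells (2,000/well) were settled 5 h at 37 C, 5% CO2, then exposed to compounds in DMSO for 17 h. Caspase-3/7 activity was read by luminescence 30 min after adding Caspase-Glo 3/7 reagent at room temperature.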
In general terms: qHTS replaces the single test concentration by a dilution series.

Assay [2] is described as follows: Caspase-3/7 induction in CHO-K1 cells by small molecules, qHTS cell viability counter screen (AID 1346979). Also: nearly all actives have a fitted effect of over 35% in size. Also: potency is read from the fitted curve at half-maximal effect. Put shortly:
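Following a 5hr settling period, CHO-K1 cells at 1,500 per well received DMSO-dissolved compounds. Cell viability was quantified 16hr later by CellTiter-Fluor fluorescence, measured after 1hr with reagent at 37C.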

Assay [3] in a line: Caspase-3/7 induction in CHO-K1 cells by small molecules, qHTS assay (AID 1346980). Also: nearly all actives have a fitted effect of over 15% in size. Also: potency is read from the fitted curve at half-maximal effect. In a few lines: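 Wild-type cells were seeded at 1,500 per well and settled 5 hr at 37 C, 5% CO2, then exposed to DMSO-dissolved compounds for 17 hr. Caspase-Glo 3/7 reagent was added, and luminescence was read after 30min at room temperature.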
Assay [4] in a line: Caspase-3/7 induction in HepG2 cells by small molecules, qHTS cell viability counter screen (AID 1346981). Also: nearly all actives have a fitted effect of over 30% in size. Also: potency is read from the fitted curve at half-maximal effect. In a few lines:
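CellTiter-Fluor fluorescence measured viability in the same wells used for Caspase-Glo 3/7. HepG2 (wild type) at 2,000 cells/well were pre-incubated 5 hr, dosed, and given reagent at 16 hr, with 1 hr further at 37C.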

Assay [5] addresses Nuclear receptor subfamily 1 group I member 2 (Homo sapiens) (UniProt O75469). Kind of assay: Human pregnane X receptor (PXR) small molecule agonists, qHTS assay (AID 1346982). Also: nearly all actives have a fitted effect of over 35% in size. Also: potency is read from the fitted curve at half-maximal effect. In a few lines:
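Agonist mode: luminescence from ONE-Glo after 24 h compound exposure at 37C in HepG2 cells carrying hPXR-responsive CYP3A4 luciferase, plated in charcoal-stripped serum medium 5 h beforehand.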

Assay [6] has as its target Acetylcholinesterase (Homo sapiens) (UniProt P22303). Nature of the assay: Acetylcholinesterase (AChE) small molecule antagonists: colormetric cell-based qHTS assay (AID 1347395; calls by dose curve; also: nearly all actives have a fitted effect of over 30% in size). In a few lines: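 After overnight attachment at 37 C, SH-SY5Y cells get 30 min compound exposure; detection cocktail (acetylthiocholine, DTNB) then incubates 90 min at 37 C, and absorbance reflects AChE-generated thiocholine.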

Assay [7] concerns the target Nuclear receptor subfamily 1 group I member 2 (Rattus norvegicus) (UniProt Q9R1A7). Kind of assay: Rat pregnane X receptor (rPXR) activation by small molecules, qHTS assay (AID 1346983). Also: nearly all actives have a fitted effect of over 20% in size. The note with it: rPXR luciferase reporter cells, One-Glo luminescence, 24 h; max activation: stronger effect = higher value. In a few lines:
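Cell-based rPXR luciferase reporter assay, 2,000 cells per well, rested 5hr at 37 C before compound addition in DMSO, then 24 hr at 37 C. One-Glo reagent was added and luminescence read after 30 min at room temperature.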

In assay [8] the target is Nuclear receptor subfamily 1 group I member 2 (Homo sapiens) (UniProt O75469). Kind of assay: CYP3A4 induction through human pregnane X receptor (PXR) by small molecules, qHTS assay (AID 1346984). Also: nearly all actives have a fitted effect of over 40% in size. Put shortly: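 Read-out is luminescence after One-Glo addition, following a 3 hr, 37C incubation with Luciferin-IPA CYP3A4 substrate (3uM final). Before that, compounds were on DPX-2 cells (HepG2 co-transfected with PXR element plus CYP3A4-promoter luciferase) for 24 hr at 37C.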
Nuclear receptor subfamily 1 group I member 2 (Homo sapiens), sequence (O75469 whole entry, looked up): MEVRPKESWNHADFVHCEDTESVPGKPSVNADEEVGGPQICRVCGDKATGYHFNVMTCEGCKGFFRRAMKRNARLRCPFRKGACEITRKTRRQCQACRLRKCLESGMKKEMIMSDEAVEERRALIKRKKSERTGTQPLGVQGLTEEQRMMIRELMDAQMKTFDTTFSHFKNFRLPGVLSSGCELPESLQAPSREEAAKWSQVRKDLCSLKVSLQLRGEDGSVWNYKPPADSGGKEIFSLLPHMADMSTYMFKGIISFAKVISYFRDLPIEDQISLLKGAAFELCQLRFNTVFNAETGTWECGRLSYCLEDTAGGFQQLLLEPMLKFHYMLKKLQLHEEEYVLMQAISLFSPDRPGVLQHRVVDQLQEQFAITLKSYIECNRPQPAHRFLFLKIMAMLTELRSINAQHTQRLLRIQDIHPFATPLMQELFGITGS

Assay [9] shares this target. Kind of assay: Human pregnane X receptor (PXR) activation by small molecules, qHTS assay (AID 1346985). Also: nearly all actives have a fitted effect of over 40% in size. Put shortly:
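DPX-2 cells (HepG2 co-transfected with a PXR response element and a CYP3A4-promoter luciferase construct) were seeded at 2,000 per well, rested 5 hr at 37C, then exposed to DMSO-dissolved compounds for 24 hr. Activation was read as luciferase luminescence.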

A short description of assay [10]: Human pregnane X receptor (PXR) small molecule agonists, qHTS cell viability counter screen (AID 1346977). Also: nearly all actives have a fitted effect of over 50% in size. Also: potency is read from the fitted curve at half-maximal effect. Put shortly:
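In each well, the PXR reporter HepG2 line was checked for viability: CellTiter-Fluor reagent added 23hr post-dosing, fluorescence read after 1hr incubation at 37C.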
% is scaled to controls: 0 for no effect and ±100 for the full control effect.

Acetylcholinesterase (Homo sapiens), sequence (P22303 whole entry, looked up): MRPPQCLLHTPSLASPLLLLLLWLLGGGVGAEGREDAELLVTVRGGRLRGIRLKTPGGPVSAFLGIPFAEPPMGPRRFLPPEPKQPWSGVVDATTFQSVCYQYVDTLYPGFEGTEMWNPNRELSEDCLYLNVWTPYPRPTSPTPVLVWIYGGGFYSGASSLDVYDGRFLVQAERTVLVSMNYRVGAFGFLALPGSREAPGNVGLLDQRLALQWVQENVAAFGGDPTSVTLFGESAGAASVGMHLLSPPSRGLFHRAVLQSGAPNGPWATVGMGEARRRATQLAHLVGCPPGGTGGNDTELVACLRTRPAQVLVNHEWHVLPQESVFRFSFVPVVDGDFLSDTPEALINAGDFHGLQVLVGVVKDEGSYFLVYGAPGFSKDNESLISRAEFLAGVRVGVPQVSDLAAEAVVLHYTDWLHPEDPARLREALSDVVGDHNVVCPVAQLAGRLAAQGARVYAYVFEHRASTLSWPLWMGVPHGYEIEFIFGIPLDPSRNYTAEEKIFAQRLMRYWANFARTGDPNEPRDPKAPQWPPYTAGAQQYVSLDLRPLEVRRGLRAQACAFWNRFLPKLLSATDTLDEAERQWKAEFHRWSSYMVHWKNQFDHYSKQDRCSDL
Nuclear receptor subfamily 1 group I member 2 (Rattus norvegicus), sequence (Q9R1A7 whole entry, looked up): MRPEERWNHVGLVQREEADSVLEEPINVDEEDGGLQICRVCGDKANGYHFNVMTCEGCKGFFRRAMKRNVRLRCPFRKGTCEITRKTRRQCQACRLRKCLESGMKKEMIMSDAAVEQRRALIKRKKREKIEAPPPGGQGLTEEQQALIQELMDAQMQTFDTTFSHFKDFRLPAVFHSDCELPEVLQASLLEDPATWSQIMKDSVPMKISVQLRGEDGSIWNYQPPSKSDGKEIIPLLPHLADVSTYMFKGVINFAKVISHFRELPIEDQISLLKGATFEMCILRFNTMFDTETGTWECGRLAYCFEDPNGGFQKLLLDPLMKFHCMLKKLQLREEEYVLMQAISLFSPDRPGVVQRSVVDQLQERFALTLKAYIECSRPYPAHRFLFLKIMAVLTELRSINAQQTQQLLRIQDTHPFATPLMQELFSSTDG

For `Nc1c(Oc2ccccc2)cc(O)c2c1C(=O)c1ccccc1C2=O`, the Potency result in [1], in assay [3] and in assay [6] was “inactive” each time. Further, the Potency is 26.6 µM (active) in [2], 18.8 µM (active) in [4] and 10.6 µM (active) in assay [5].
In the case of `CC[C@H](C)[C@H]1O[C@]2(C=C[C@@H]1C)C[C@@H]1C[C@@H](C/C=C(\C)[C@@H](O[C@H]3C[C@H](OC)[C@@H](O[C@H]4C[C@H](OC)[C@@H](O)[C@H](C)O4)[C@H](C)O3)[C@@H](C)/C=C/C=C3\CO[C@@H]4[C@H](O)C(C)=C[C@@H](C(=O)O1)[C@]34O)O2`, the Potency in assay [1] is 32.2 µM (active); in [2], 14.4 µM (active); in assay [4] it was 25.6 µM (active). The Potency entry in assay [3], in assay [5], in [8], in assay [9] and in assay [6] was “inactive” throughout. In addition, the max activation in assay [7] was -15.3%.
Take `CC(=O)c1ccc(-c2ccccc2)cc1`: the Potency result in assay [10], in [2], in [3] and in assay [6] was “inactive” each time. For the same molecule, the Potency in assay [5] is 48.6 µM (active).
Consider `O=C1c2ccccc2C(=O)C1C(=O)C(c1ccccc1)c1ccc(Cl)cc1` (configuration not stated), for which the Potency result in assay [1] and in assay [3] was “inactive” each time. In addition, the results for the Potency in assay [2], in assay [4] and in assay [5] were 15.4 µM (active), 30.6 µM (active) and 19.3 µM (active), respectively.
For `O=C(O)c1cc[c]([Hg][Cl])cc1`, the values for the Potency in assay [10], in [2] and in assay [5] were 68.6 µM (active), 24.3 µM (active) and 21.7 µM (active), respectively. For the same molecule, the Potency result in [3] and in assay [6] was “inactive” throughout.
`CC(C)Oc1cccc(NC(=O)c2ccccc2C(F)(F)F)c1`: the Potency entry in [10], in [3] and in assay [6] was “inactive” each time. Further, the Potency was 45.8 µM (active) in assay [2] and 19.3 µM (active) in assay [5].
As to `COS(=O)(=O)c1ccc(C)cc1`, the Potency result in assay [10], in assay [2], in [3], in [5] and in assay [6] was “inactive” throughout.
For `O=C(Nc1ccc2[nH]ccc2c1)c1cc2cc(F)ccc2n1Cc1cccc(F)c1`, the Potency in assay [10] was 61.1 µM (active); in assay [2], 30.6 µM (active); in assay [5], 24.3 µM (active). The Potency result in assay [6] is “inactive”.
As to `CCN(CC)c1c([N+](=O)[O-])cc(C(F)(F)F)c(N)c1[N+](=O)[O-]`, the Potency entry in [10], in assay [3], in assay [4] and in [6] was “inactive” each time. Also, in assay [5], the Potency was 6.86 µM (active).
For the molecule `S=C(SSC(=S)N1CCCCC1)N1CCCCC1`, the Potency entry in assay [1], in assay [3] and in [6] was “inactive” each time. In addition, the Potency in assay [2] was 1.88 µM (active); in assay [5], 9.44 µM (active).
Regarding `CCCCCCCCCBr`, the Potency entry in [1], in assay [2], in [3] and in [6] was “inactive” in each case.
For the molecule `CCCN(CCC)c1c([N+](=O)[O-])cc(S(N)(=O)=O)cc1[N+](=O)[O-]`, the Potency was 57.2 µM (active) in [1], 50.1 µM (active) in assay [2], 58.8 µM (active) in [3] and 3.67 µM (active) in [5].
As for `C=CCC1=C(C)C(OC(=O)C2C(C=C(C)C)C2(C)C)CC1=O` (configuration not stated), the Potency entry in assay [1], in assay [3] and in assay [6] was “inactive” each time. The Potency in assay [2] is 55.3 µM (active); in assay [5] it was 10.3 µM (active).
Turning to `CC1(C)C(/C=C(\Cl)C(F)(F)F)C1C(=O)OC(C#N)c1cccc(Oc2ccccc2)c1` (configuration not stated), the Potency entry in [1], in assay [2], in assay [3], in assay [4] and in assay [6] was “inactive” each time. Moreover, the Potency in assay [5] is 1.96 µM (active).
Take `Clc1ccc(CSC(Cn2ccnc2)c2ccc(Cl)cc2Cl)cc1` (configuration not stated): the Potency entry in [1], in assay [3], in assay [8] and in [6] was “inactive” in each case. The Potency in assay [2] is 18.8 µM (active); in assay [5], 9.44 µM (active). Besides, the max activation in assay [7] is 11.4%.
Take `CCc1cc(C)cc(CC)c1-c1c(OC(=O)C(C)(C)C)n2n(c1=O)CCOCC2`: the Potency result in assay [1], in [3], in [5] and in assay [6] was “inactive” in each case. Further, the Potency in [2] was 27.3 µM (active); in assay [4], 30.6 µM (active).
For the molecule `Nc1ccc([N+](=O)[O-])cc1Cl`, the Potency entry in assay [1], in assay [3], in assay [5] and in [6] was “inactive” in each case. For the same molecule, the Potency in assay [2] was 61.1 µM (active).
As for `Oc1cc(Cl)c(Cl)c(Cl)c1`, the Potency entry in [1], in assay [3] and in assay [6] was “inactive” throughout. Besides, the Potency was 65 µM (active) in assay [2] and 29.1 µM (active) in assay [5].
Regarding `ClC(Cl)=C(c1ccc(Cl)cc1)c1ccc(Cl)cc1`, the Potency entry in assay [1], in [2], in [3], in assay [4] and in [6] was “inactive” throughout.
Take `CC(=O)OC1(c2ccccc2)CCN(CCc2ccccc2)CC1`: the Potency result in [1], in assay [2], in [3] and in assay [6] was “inactive” throughout.
As for `Cn1[nH]nnc1=S`, the Potency result in [1], in assay [2], in assay [3], in assay [4], in assay [5] and in assay [6] was “inactive” in each case.
For `CC(C)N1C(=O)N(c2ccccc2)CSC1=NC(C)(C)C`, the Potency entry in assay [1], in assay [3] and in assay [6] was “inactive” each time. For the same molecule, the Potency was 61.1 µM (active) in assay [2] and 6.11 µM (active) in [5].
On to `O=c1oc2ccccc2c(O)c1Cc1c(O)c2ccccc2oc1=O`, for which the Potency entry in assay [1], in [2], in [3], in assay [4] and in [6] was “inactive” throughout. In addition, the max activation in assay [7] was -3.67%.
With `Cc1cc(C)c(C2=C(OC(=O)CC(C)(C)C)C3(CCCC3)OC2=O)c(C)c1`, the Potency result in [1], in assay [2], in [3], in assay [5] and in [6] was “inactive” in each case.
As to `O=CC(Br)(Br)Br`, the Potency result in [1], in assay [3] and in assay [6] was “inactive” in each case. The Potency is 19.3 µM (active) in assay [2] and 54.3 µM (active) in assay [4].

The values above are taken from PubChem BioAssay (Tox21).
